ChEMBL document CHEMBL4513216, “Probing the Open Global Health Chemical Diversity Library for Multistage-Active Starting Points for Next-Generation Antimalarials” (ACS Infect Dis, 2020)
The whole screen tested about 69,000 compounds, of which about 8,600 (12%) showed an effect of 50% or more. The list comes from a sample in which strong results are over-represented; it also holds similar structures and randomly drawn compounds.

These compounds were tested on Plasmodium berghei (assay: Screen against P. berghei liver stage (PbLuc), transformed with Luciferase, at 10uM). Settings: tested at 10 uM.
Format: functional, HepG2

Q: COc1cc(CN2CCC(O)(c3ccc(C)cn3)CC2)cc(Cl)c1OC was tested. Which INHIBITION did it give?
A: 51.3%

Q: For CN1CCCCC1(C)C(=O)N1CCC(c2ccccn2)CC1 (centres undefined), which INHIBITION is on record?
A: 19.825%

Q: With Cc1cc(NC(=O)CN2CCc3cncnc3C2)on1 as the compound, how does the INHIBITION read?
A: 43.3%

Q: CN1CCC(C)(CN(C)Cc2ccc(CCC(C)(C)O)cc2)C1 (centres undefined) was tested. Which INHIBITION did it give?
A: 32.4%

Q: Which INHIBITION does the source give for c1cc(CN2CCO[C@H]3[C@H](OCC4CCCC4)CC[C@@H]32)ccn1 here?
A: 62.6%

Q: For CN(C)Cc1cnc2n1CCN(C(=O)Cc1cccc(F)c1)CC2, which INHIBITION is on record?
A: 37.9%

Q: With CNc1nc(C2CCCN2)nc2c1CCN(S(=O)(=O)C1CCCCC1)C2 (centres undefined) as the compound, how does the INHIBITION read?
A: -44.8%

Q: How did the INHIBITION turn out when CC(=O)NCC(=O)N1CCC(c2cncc(Oc3cccnc3)n2)CC1 was run?
A: 9.93%

Q: CN(CCn1cccn1)C1CCCN(Cc2noc(C3CC3)n2)C1 (centres undefined) was tested. Which INHIBITION did it give?
A: 39.7%

Q: O=C(CC1COCCN1)N1CCCN(C2Cc3ccccc3C2)CC1 (centres undefined) was tested. Which INHIBITION did it give?
A: -22.1%

Q: NC(=O)c1ccc(CN2C(=O)C3(CCNCC3)Nc3ccccc32)cc1 was tested. Which INHIBITION did it give?
A: 67%

Q: For CC(C)CC(=O)N1CCCn2cnc(CNS(C)(=O)=O)c2C1, which INHIBITION is on record?
A: -3.33%

Q: Which INHIBITION does the source give for O=C(c1ccco1)N1CCCC(c2cc(C(F)F)n3ncnc3n2)C1 (centres undefined) here?
A: 14.8%

Q: CCCNC(=O)c1nc2c(o1)CN(C(C)=O)C2 was tested. Which INHIBITION did it give?
A: -0.388%

Q: Which INHIBITION does the source give for COc1ccc(C2(NC(=O)CCn3cncn3)CCCCC2)cc1 here?
A: 62.6%

Q: CCn1nc(C)c(CCNC(=O)C2CCCN(C(=O)COC)C2)c1C (centres undefined) was tested. Which INHIBITION did it give?
A: -13.6%

Q: With CC(C)N1CCC2(CC1)CC(NS(C)(=O)=O)c1ccccc1O2 (centres undefined) as the compound, how does the INHIBITION read?
A: -12.2%

Q: How did the INHIBITION turn out when CC(CN(C)Cc1cccc(-n2cccn2)c1)C(F)(F)F (centres undefined) was run?
A: 17.735%

Q: With O=C(NCc1cncc2c1CCN(Cc1ccc(F)cc1)C2)C1CC1 as the compound, how does the INHIBITION read?
A: -14.4%

Q: With COc1cc(C2SC(C)=Nc3c2c(=O)[nH]n3C2CCCC2)ccc1O (centres undefined) as the compound, how does the INHIBITION read?
A: 24.7%

Q: COc1cccc(CCC2CCCN(Cc3ncc[nH]3)C2)c1 (centres undefined) was tested. Which INHIBITION did it give?
A: 65.7%

Q: How did the INHIBITION turn out when CS(=O)(=O)N1Cc2nccn2CC(CNC(=O)c2cccnc2)C1 (centres undefined) was run?
A: 2.79%

Q: With CCOCC(=O)N1CCC2(CC1)COCCN2CCN(C)C as the compound, how does the INHIBITION read?
A: -3.33%

Q: Which INHIBITION does the source give for CN(Cc1ccccn1)CC1CCCN1c1cccnn1 (centres undefined) here?
A: -8.11%

Q: O=C1CN(c2ccc(CNC(=O)NCc3ccoc3)cc2)CCN1 was tested. Which INHIBITION did it give?
A: -22.9%

Q: How did the INHIBITION turn out when c1ccc2c(NCC3(N4CCOCC4)CCSC3)ncnc2c1 (centres undefined) was run?
A: 94.5%

Q: How did the INHIBITION turn out when CCC(CC)(CNC(=O)OC(C)(C)C)NC(=O)C1CCOCC1 was run?
A: -50.8%

Q: CN(C)C(=O)COCc1cncc2c1CCN(Cc1cnn(C)c1)C2 was tested. Which INHIBITION did it give?
A: 23.5%

Q: With CCN(Cc1ccncc1)C1CCCN(Cc2ccc(F)cc2Cl)C1 (centres undefined) as the compound, how does the INHIBITION read?
A: 62.4%

Q: For Cn1cnc2c1CCN(Cc1ccc(Cl)c3cccnc13)C2, which INHIBITION is on record?
A: 31.1%

Q: For Cc1cc(CNCC2CCCN(C(=O)OC(C)(C)C)C2)no1 (centres undefined), which INHIBITION is on record?
A: 39%

Q: Which INHIBITION does the source give for Cc1cc(NCCn2cccn2)n2ncnc2n1 here?
A: -38.8%

Q: With Cc1ccc(-n2c(SCC(=O)O)nnc2-c2cccc(C)c2)cc1 as the compound, how does the INHIBITION read?
A: 7.52%

Q: For c1ccc(OCc2n[nH]c3c2CN(Cc2cccs2)C3)nc1, which INHIBITION is on record?
A: -0.804%

Q: With COc1ccc(S(=O)(=O)C2CCN(C(=O)c3cc(C)cs3)CC2)cc1 as the compound, how does the INHIBITION read?
A: 65.2%

Q: CN(Cc1ccco1)[C@@H]1CN(CC2CCOCC2)C[C@@H]2CCCO[C@@H]21 was tested. Which INHIBITION did it give?
A: 38.1%

Q: How did the INHIBITION turn out when COc1c(C2CCCN2Cc2cc(C)no2)c(C)nn1C (centres undefined) was run?
A: 0.938%

Q: For CC(Cn1cccn1)C(=O)N1CCCN(Cc2cscn2)CC1 (centres undefined), which INHIBITION is on record?
A: -0.29%

Q: For CCn1cc(CN2CCCN(C(=O)c3sccc3OC)CC2)cn1, which INHIBITION is on record?
A: -34%

Q: For CC(C)(CO)Nc1cc(-c2ccncc2)ncn1, which INHIBITION is on record?
A: 44.1%

Q: CCOc1ccccc1CNC(=O)NCC(c1cnn(C)c1)N(C)C (centres undefined) was tested. Which INHIBITION did it give?
A: 62.8%

Q: How did the INHIBITION turn out when COC(=O)C1=C(C)N=C2SCC(=O)N2C1c1cnn(C)c1C (centres undefined) was run?
A: 22.6%

Q: O=C(CS(=O)(=O)Cc1ccc(F)cc1)NC1CCCCNC1=O (centres undefined) was tested. Which INHIBITION did it give?
A: -90.9%

Q: Which INHIBITION does the source give for C1CC(CN2C[C@@H]3C[C@@H](c4nnc(C5CC5)o4)O[C@@H]3C2)CCO1 here?
A: 3.58%

Q: Which INHIBITION does the source give for Cc1nn(C)c(C)c1C1CCCN1Cc1cccc(OCC(N)=O)c1 (centres undefined) here?
A: 72.9%

Q: CC(C)Cc1cc(C(=O)O)nc2[nH]c(=O)[nH]c(=O)c12 was tested. Which INHIBITION did it give?
A: 41.2%

Q: Which INHIBITION does the source give for COc1ccc(CN(C)Cc2c(C)noc2C)c(Br)c1OC here?
A: 26.8%

Q: Which INHIBITION does the source give for Cc1cc(C(=O)N2C[C@@H]3CCCO[C@@H]3[C@H](N3CCOCC3)C2)c(C)[nH]1 here?
A: 4.02%

Q: How did the INHIBITION turn out when CCOc1ccnc(N2CCN(Cc3ncccc3C)CC2)n1 was run?
A: 27.9%

Q: Which INHIBITION does the source give for Cc1ccsc1C(=O)N1CCN(Cc2cscn2)CC1 here?
A: -6.14%

Q: For Cc1nccnc1N1CC[C@@H](NC(=O)c2cnccn2)[C@H](O)C1, which INHIBITION is on record?
A: -3.19%

Q: Which INHIBITION does the source give for CC(C)n1cnnc1C1CCCN(S(=O)(=O)c2c[nH]cn2)C1 (centres undefined) here?
A: 36.3%

Q: With CCCNC(=O)[C@@H]1CCCN1[C@@H](C(=O)NC)C1CC1 as the compound, how does the INHIBITION read?
A: -20.8%

Q: Which INHIBITION does the source give for COc1ncc(NCc2ccsc2)cc1C(N)=O here?
A: 32.2%
